Experimental data: PubChem BioAssay AID1159580 (chemical genetic matrix, 2015)
In all, about 5,500 compounds went through this assay and about 2,000 (36%) were called active. Not shown: some 18% with an inconclusive outcome. Rule as the data show it: active = normalized growth mostly below about 0.91 (no sharp cut-off); inconclusive = no clear call, values can overlap the other calls; inactive = mostly above about 0.92. The list shows a part of the results.

Test: chemical genetic growth profiling, strain panel (AID 1159580);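 also: tested at 20 µM; growth read once vehicle control cultures reached saturation at 30 °C; 1 = growth at the plate median or of vehicle wells; lower values mean less growth of the strain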
Settings: growth OD

Measured: normalized growth

Nc1ccc(S(=O)(=O)NC(=O)c2ccccc2)cc1
inactive: S. cerevisiae deletion strains, locus YJR066W, strain TOR1, hits give low values 0.932 | S. cerevisiae deletion strains, locus YJR075W, strain HOC1, hits give low values 1.02 | S. cerevisiae deletion strains, locus YKL009W, strain mrt4, hits give low values 1.02 | S. cerevisiae deletion strains, locus YKL068W, hits give low values 1.01 | S. cerevisiae deletion strains, locus YKL085W, strain MDH1 (second series), hits give low values 1 | S. cerevisiae deletion strains, locus YKL085W, strain MDH1, hits give low values 1 | S. cerevisiae deletion strains, locus YKL160W, strain elf1, hits give low values 1.01 | S. cerevisiae deletion strains, locus YKL190W, strain CNB1, hits give low values 1.01 | S. cerevisiae deletion strains, locus YKR001C, strain vps1, hits give low values 1.03 | S. cerevisiae deletion strains, locus YKR026C, strain gcn3, hits give low values 0.969 | S. cerevisiae deletion strains, locus YKR091W, strain srl3, hits give low values 0.978 | S. cerevisiae deletion strains, locus YLL001W, strain dnm1, hits give low values 0.995 | S. cerevisiae deletion strains, locus YLL026W, hits give low values 1 | S. cerevisiae deletion strains, locus YLL041C, strain sdh2, hits give low values 0.992 | S. cerevisiae deletion strains, locus YLR027C, strain aat2, hits give low values 0.996 | S. cerevisiae deletion strains, locus YLR039C, strain RIC1, hits give low values 0.834 | S. cerevisiae deletion strains, locus YLR058C, strain SHM2, hits give low values 1.01 | S. cerevisiae deletion strains, locus YLR102C, strain apc9, hits give low values 1.01 | S. cerevisiae deletion strains, locus YLR113W, strain HOG1, hits give low values 0.968 | S. cerevisiae deletion strains, locus YLR221C, strain rsa3, hits give low values 0.976 | S. cerevisiae deletion strains, locus YLR258W, strain gsy2, hits give low values 0.987 | S. cerevisiae deletion strains, locus YLR262C, strain YPT6 (second series), hits give low values 0.979 | S. cerevisiae deletion strains, locus YLR262C, strain YPT6, hits give low values 1.01 | S. cerevisiae deletion strains, locus YLR268W, strain sec22, hits give low values 1.04 | S. cerevisiae deletion strains, locus YLR320W, strain mms22, hits give low values 0.985 | S. cerevisiae deletion strains, locus YLR330W, strain CHS5, hits give low values 1.01 | S. cerevisiae deletion strains, locus YLR342W, strain FKS1 (second series), hits give low values 1.02 | S. cerevisiae deletion strains, locus YLR342W, strain FKS1, hits give low values 0.998 | S. cerevisiae deletion strains, locus YLR357W, strain rsc2, hits give low values 0.977 | S. cerevisiae deletion strains, locus YLR370C, strain arc18, hits give low values 0.991 | S. cerevisiae deletion strains, locus YLR371W, strain rom2, hits give low values 1.02 | S. cerevisiae deletion strains, locus YLR384C, strain iki3, hits give low values 0.998 | S. cerevisiae deletion strains, locus YLR418C, strain cdc73, hits give low values 1.02 | S. cerevisiae deletion strains, locus YML016C, strain PPZ1, hits give low values 1.04 | S. cerevisiae deletion strains, locus YML032C, strain rad52, hits give low values 1.03 | S. cerevisiae deletion strains, locus YML120C, strain ndi1, hits give low values 0.972 | S. cerevisiae deletion strains, locus YML124C, strain tub3, hits give low values 1.01 | S. cerevisiae deletion strains, locus YMR058W, strain fet3, hits give low values 0.981 | S. cerevisiae deletion strains, locus YMR078C, strain ctf18, hits give low values 1.01 | S. cerevisiae deletion strains, locus YMR125W, strain sto1, hits give low values 0.977 | S. cerevisiae deletion strains, locus YMR129W, hits give low values 0.989 | S. cerevisiae deletion strains, locus YMR205C, strain PFK2, hits give low values 1 | S. cerevisiae deletion strains, locus YMR223W, strain ubp8, hits give low values 1.01 | S. cerevisiae deletion strains, locus YMR231W, strain pep5, hits give low values 0.981 | S. cerevisiae deletion strains, locus YMR263W, strain SAP30, hits give low values 1.01 | S. cerevisiae deletion strains, locus YMR307W, strain GAS1, hits give low values 0.878 | S. cerevisiae deletion strains, locus YNL067W, strain RPL9B, hits give low values 1.01 | S. cerevisiae deletion strains, locus YNL071W, strain lat1, hits give low values 0.977 | S. cerevisiae deletion strains, locus YNL183C, strain NPR1, hits give low values 0.95 | S. cerevisiae deletion strains, locus YNL209W, strain ssb2, hits give low values 0.971 | S. cerevisiae deletion strains, locus YNL233W, strain BNI4, hits give low values 1.01 | S. cerevisiae deletion strains, locus YNL248C, strain rpa49, hits give low values 1 | S. cerevisiae deletion strains, locus YNL250W, strain rad50, hits give low values 1 | S. cerevisiae deletion strains, locus YNL271C, strain bni1, hits give low values 1.01 | S. cerevisiae deletion strains, locus YNL298W, strain CLA4, hits give low values 1.02 | S. cerevisiae deletion strains, locus YNL307C, strain MCK1, hits give low values 1.03 | S. cerevisiae deletion strains, locus YNL322C, strain KRE1 (second series), hits give low values 0.964 | S. cerevisiae deletion strains, locus YNR049C, strain mso1, hits give low values 0.981 | S. cerevisiae deletion strains, locus YNR052C, strain pop2, hits give low values 1.01 | S. cerevisiae deletion strains, locus YOL006C, strain TOP1, hits give low values 1 | S. cerevisiae deletion strains, locus YOL012C, strain htz1 1.35 | S. cerevisiae deletion strains, locus YOL147C, strain pex11, hits give low values 1.02 | S. cerevisiae deletion strains, locus YOR001W, strain rrp6, hits give low values 0.954 | S. cerevisiae deletion strains, locus YOR061W, strain CKA2, hits give low values 1 | S. cerevisiae deletion strains, locus YOR069W, strain VPS5, hits give low values 1.01 | S. cerevisiae deletion strains, locus YOR070C, strain gyp1, hits give low values 0.996 | S. cerevisiae deletion strains, locus YOR080W, strain dia2, hits give low values 0.981 | S. cerevisiae deletion strains, locus YOR083W, strain WHI5, hits give low values 0.966 | S. cerevisiae deletion strains, locus YOR106W, strain vam3, hits give low values 0.999 | S. cerevisiae deletion strains, locus YOR136W, strain idh2, hits give low values 1.01 | S. cerevisiae deletion strains, locus YOR144C, strain elg1, hits give low values 1.01 | S. cerevisiae deletion strains, locus YOR184W, strain ser1, hits give low values 1.03 | S. cerevisiae deletion strains, locus YOR231W, strain MKK1, hits give low values 0.996 | S. cerevisiae deletion strains, locus YOR265W, strain rbl2, hits give low values 0.997 | S. cerevisiae deletion strains, locus YOR270C, strain vph1, hits give low values 0.96 | S. cerevisiae deletion strains, locus YOR290C, strain snf2, hits give low values 0.993 | S. cerevisiae deletion strains, locus YOR316C, strain cot1, hits give low values 1 | S. cerevisiae deletion strains, locus YPL051W, strain arl3, hits give low values 1.01 | S. cerevisiae deletion strains, locus YPL078C, strain atp4, hits give low values 1.04 | S. cerevisiae deletion strains, locus YPL106C, strain sse1, hits give low values 0.976 | S. cerevisiae deletion strains, locus YPL240C, strain hsp82, hits give low values 0.983 | S. cerevisiae deletion strains, locus YPL256C, strain CLN2, hits give low values 0.984 | S. cerevisiae deletion strains, locus YPR119W, strain clb2, hits give low values 1.02 | S. cerevisiae deletion strains, locus YPR141C, strain kar3, hits give low values 1.02 | S. cerevisiae deletion strains, locus YPR163C, strain tif3, hits give low values 1.02 | S. cerevisiae deletion strains, locus YPR167C, strain met16, hits give low values 1.01 | S. cerevisiae deletion strains, strain wtn01, hits give low values 1.01 | S. cerevisiae strains, strain wild type, hits give low values 1.01
